# Reference: PubChem BioAssay
# Active and inactive are the calls of the source.
# How the values were obtained:
# [1] = system: Plasmodium falciparum Sir2 (PF13_0152, Sir2A); assay: Plasmodium falciparum Sir2A binding compounds – biochemical, small-molecule microarray, 635 nm fluorescence, primary screen (AID 1098); conditions: fluorescence 635 nm, higher = more signal;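 note: score merges spot fluorescence intensity with its signal-to-noise ratio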
# [2] = probe aDKK1 binding to arrayed compounds – biochemical, biotinylated probe, 635/667 nm fluorescence, primary screen (AID 1099); conditions: small-molecule microarray, higher = more signal;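 note: score merges 667nm spot fluorescence with signal to noise across triplicate slides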
# [3] = probe aCHRDL2 binding to arrayed compounds – biochemical, biotinylated probe, 635/667 nm fluorescence, primary screen (AID 1100); conditions: small-molecule microarray, higher = more signal
# [4] = change in splice reporter luminescence, either direction, cell-based, HEK293, spliceosome inhibition project, primary screen (AID 1101); conditions: HEK293 splicing luciferase reporter, 24 h, higher = more signal, called active from +8 up or from −8 down;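 note: HEK293 cells carrying a splicing-competent luciferase reporter gene; test concentration not given here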
# [5] = biological target: Fibroblast growth factor 10 (Homo sapiens) (UniProt O15520); assay: compounds binding fibroblast growth factor 10 – biochemical, small-molecule microarray, 635 nm fluorescence, primary screen (AID 1102); conditions: FGF10 binding, fluorescence 635 nm, higher = more signal
# [6] = system: glycogen synthase kinase-3 (GSK3A per assay name; protocol says GSK3B); assay: compounds binding glycogen synthase kinase-3 – biochemical, small-molecule microarray, 635 nm fluorescence, GSK3A, primary screen (AID 1103); conditions: fluorescence 635 nm, higher = more signal; note: the record names both GSK3A and GSK3B
# [7] = biological target: Epidermal growth factor receptor (Homo sapiens) (UniProt P00533); assay: compounds binding epidermal growth factor receptor – biochemical, small-molecule microarray, 635 nm fluorescence, primary screen (AID 1104); conditions: EGFR binding, higher = more signal;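 note: score merges 667 nm emission intensity with spot signal to noise over triplicate slides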
# [8] = biological target: Follistatin-related protein 3 (Homo sapiens) (UniProt O95633); assay: compounds binding follistatin-related protein 3 – biochemical, small-molecule microarray, 635 nm fluorescence, primary screen (AID 1105); conditions: FSTL3 binding, higher = more signal;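 note: score merges emission near 667 nm and signal to noise per printed spot across three slides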
# [9] = biological target: Dickkopf-related protein 1 (Homo sapiens) (UniProt O94907); assay: small molecules binding DKK1 protein – biochemical, small-molecule microarray, 635 nm fluorescence scan, primary screen (AID 1106); conditions: higher = more signal;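 note: score merges emission near 667 nm with signal to noise over three replicate slides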
# [10] = system: Inhibin beta A chain (activin A); assay: small molecules binding activin A – biochemical, small-molecule microarray, 635 nm fluorescence scan, primary screen (AID 1107); conditions: INHBA, higher = more signal;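 note: mouse activin A protein probed at 4.33 µg/mL on printed slides; score merges bound-protein fluorescence near 667 nm with spot signal-to-noise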
# [11] = system: Human papillomavirus type 1a protein E7 (residues 44-93); assay: small molecules binding HPV E7 44-93 – biochemical, small-molecule microarray, residues 44-93, 635 nm fluorescence, primary screen (AID 1108); conditions: fluorescence 635 nm, higher = more signal;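 note: E7 fragment applied at 1 µg/mL in TBST for 1 h at 4 C; score combines spot fluorescence with its signal to noise ratio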
# [12] = hepatitis C replication reporter changes, two-sided – Huh7 cells, luciferase reporter, HCV replication inhibitor project, primary screen (AID 1109); conditions: Huh7 HCV replicon luciferase reporter, 48 h; higher = more signal;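 note: huh7 hepatoma cells harbouring a luciferase neomycin HCV replicon reporter; luciferase luminescence as measure of HCV replicon replication; test concentration not given here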
# [13] = biological target: Left-right determination factor 2 (Homo sapiens) (UniProt O00292); assay: small molecules binding LEFTY2 protein – biochemical, small-molecule microarray, 635 nm fluorescence scan, primary screen (AID 1110); conditions: higher = more signal
# [14] = biological target: Calmodulin-1 (Homo sapiens) (UniProt P0DP23); assay: small molecules binding calmodulin-1 with EGTA – biochemical, small-molecule microarray, Cy5-labelled CALM1, profiling panel (AID 1111); conditions: Cy5-CALM1 binding fluorescence, higher = more signal;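 note: labelled calmodulin applied in Tris saline Tween buffer holding calcium plus EGTA and DTT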
# [15] = biological target: Calmodulin-1 (Homo sapiens) (UniProt P0DP23); assay: small molecules binding Ca-loaded calmodulin-1 – biochemical, small-molecule microarray, Cy5-labelled CALM1, plus calcium, artefact control for SMM control-protein annotation, profiling panel (AID 1112); conditions: Cy5-CALM1 binding fluorescence, higher = more signal;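 note: score merges spot fluorescence with signal to noise from triplicate slides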
# [16] = probe aWnt5a binding to arrayed compounds – biochemical, biotinylated probe, 635/667 nm fluorescence, primary screen (AID 1113); conditions: small-molecule microarray, higher = more signal;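 note: score merges 667 nm fluorescence intensity with signal-to-noise per printed feature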
# [17] = probe aShh binding to arrayed compounds – biochemical, biotinylated probe, 635/667 nm fluorescence, primary screen (AID 1114); conditions: small-molecule microarray, higher = more signal;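 note: probe is biotin-labelled aShh protein from a stem cell growth factor screen; measures binding of labelled protein to compounds printed on the slide; score merges feature fluorescence at 667 nm with signal-to-noise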
# [18] = probe aNog binding to arrayed compounds – biochemical, biotinylated probe, 635/667 nm fluorescence, primary screen (AID 1115); conditions: small-molecule microarray, higher = more signal;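 note: probe is biotinylated aNog protein used at 0.15 µg/mL for 1 h at 4 C; z-score combines 667 nm fluorescence of each spot with its signal to noise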
# [19] = biological target: Torsin-1A-interacting protein 1 (Homo sapiens) (UniProt Q5JTV8); assay: compound microarray binding of lysate hLAP1 – cell lysate, small-molecule microarray, COS7 lysate, 635/667 nm fluorescence, primary screen (AID 1116); conditions: 635 nm fluorescence, higher = more signal
# [20] = biological target: Alpha-bungarotoxin (Bungarus multicinctus) (UniProt P60615); assay: compounds binding labelled alpha-BTX control protein – biochemical, small-molecule microarray, Alexa647 label, 635/667 nm fluorescence, artefact control for SMM control protein annotation, profiling panel (AID 1117); conditions: alpha-BTX-A647 binding fluorescence, higher = more signal
# Chain of Alpha-bungarotoxin (Bungarus multicinctus) (P60615 whole entry, looked up): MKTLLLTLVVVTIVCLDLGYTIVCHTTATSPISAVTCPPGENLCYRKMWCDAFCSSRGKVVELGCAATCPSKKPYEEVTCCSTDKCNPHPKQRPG
# Chain of Epidermal growth factor receptor (Homo sapiens) (P00533 whole entry, looked up): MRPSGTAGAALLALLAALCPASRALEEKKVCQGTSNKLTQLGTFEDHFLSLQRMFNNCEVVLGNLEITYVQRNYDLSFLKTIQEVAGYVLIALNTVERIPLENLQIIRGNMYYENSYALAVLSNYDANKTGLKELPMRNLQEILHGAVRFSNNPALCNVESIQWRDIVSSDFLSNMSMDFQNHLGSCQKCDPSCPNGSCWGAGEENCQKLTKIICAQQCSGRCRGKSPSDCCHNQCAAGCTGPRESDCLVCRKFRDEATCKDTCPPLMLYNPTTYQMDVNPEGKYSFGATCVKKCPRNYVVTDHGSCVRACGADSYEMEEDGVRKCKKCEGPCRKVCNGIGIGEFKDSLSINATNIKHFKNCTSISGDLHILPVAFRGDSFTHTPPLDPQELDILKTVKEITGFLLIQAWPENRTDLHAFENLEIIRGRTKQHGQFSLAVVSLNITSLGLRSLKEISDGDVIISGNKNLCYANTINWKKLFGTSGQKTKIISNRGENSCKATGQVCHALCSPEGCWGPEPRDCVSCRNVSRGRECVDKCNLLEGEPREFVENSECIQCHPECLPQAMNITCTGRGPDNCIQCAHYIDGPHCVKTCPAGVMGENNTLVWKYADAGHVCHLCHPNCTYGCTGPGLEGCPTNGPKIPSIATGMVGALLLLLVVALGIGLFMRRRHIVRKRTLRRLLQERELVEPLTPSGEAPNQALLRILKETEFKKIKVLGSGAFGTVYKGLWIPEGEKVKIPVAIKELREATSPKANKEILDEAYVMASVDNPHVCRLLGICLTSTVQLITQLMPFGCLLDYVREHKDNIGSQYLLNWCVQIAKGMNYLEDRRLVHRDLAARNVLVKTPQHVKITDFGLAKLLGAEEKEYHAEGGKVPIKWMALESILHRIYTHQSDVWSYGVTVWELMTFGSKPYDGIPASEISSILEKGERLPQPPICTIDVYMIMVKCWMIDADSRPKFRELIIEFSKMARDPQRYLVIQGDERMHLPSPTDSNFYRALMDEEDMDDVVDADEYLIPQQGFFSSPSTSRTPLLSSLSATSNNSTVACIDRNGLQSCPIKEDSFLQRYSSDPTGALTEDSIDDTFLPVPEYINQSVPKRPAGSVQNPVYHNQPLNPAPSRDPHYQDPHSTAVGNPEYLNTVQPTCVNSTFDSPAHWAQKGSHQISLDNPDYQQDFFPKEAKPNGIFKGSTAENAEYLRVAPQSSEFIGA
# Chain of Follistatin-related protein 3 (Homo sapiens) (O95633 whole entry, looked up): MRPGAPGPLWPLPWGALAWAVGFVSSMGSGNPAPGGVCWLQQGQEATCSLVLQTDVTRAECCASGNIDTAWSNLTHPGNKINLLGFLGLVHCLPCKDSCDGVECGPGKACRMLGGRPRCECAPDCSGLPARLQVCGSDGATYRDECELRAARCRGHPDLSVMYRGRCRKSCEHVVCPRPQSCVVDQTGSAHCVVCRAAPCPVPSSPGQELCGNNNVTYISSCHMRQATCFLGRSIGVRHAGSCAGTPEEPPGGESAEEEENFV
# Chain of Fibroblast growth factor 10 (Homo sapiens) (O15520 whole entry, looked up): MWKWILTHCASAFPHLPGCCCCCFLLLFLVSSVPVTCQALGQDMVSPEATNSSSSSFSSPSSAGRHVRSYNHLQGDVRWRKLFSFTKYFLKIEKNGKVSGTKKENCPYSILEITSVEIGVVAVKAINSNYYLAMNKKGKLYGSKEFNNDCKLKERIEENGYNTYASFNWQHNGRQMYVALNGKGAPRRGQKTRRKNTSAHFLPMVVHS
# Chain of Left-right determination factor 2 (Homo sapiens) (O00292 whole entry, looked up): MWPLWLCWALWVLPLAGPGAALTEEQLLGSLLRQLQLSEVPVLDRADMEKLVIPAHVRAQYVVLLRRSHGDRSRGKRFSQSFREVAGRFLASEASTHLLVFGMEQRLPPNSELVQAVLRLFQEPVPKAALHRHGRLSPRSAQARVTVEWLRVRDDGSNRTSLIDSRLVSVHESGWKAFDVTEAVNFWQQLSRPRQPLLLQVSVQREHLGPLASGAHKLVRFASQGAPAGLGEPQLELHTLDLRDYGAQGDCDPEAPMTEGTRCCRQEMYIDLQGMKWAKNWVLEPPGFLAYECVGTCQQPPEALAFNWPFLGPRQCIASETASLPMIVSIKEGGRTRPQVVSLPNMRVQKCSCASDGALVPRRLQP
# Chain of Torsin-1A-interacting protein 1 (Homo sapiens) (Q5JTV8 whole entry, looked up): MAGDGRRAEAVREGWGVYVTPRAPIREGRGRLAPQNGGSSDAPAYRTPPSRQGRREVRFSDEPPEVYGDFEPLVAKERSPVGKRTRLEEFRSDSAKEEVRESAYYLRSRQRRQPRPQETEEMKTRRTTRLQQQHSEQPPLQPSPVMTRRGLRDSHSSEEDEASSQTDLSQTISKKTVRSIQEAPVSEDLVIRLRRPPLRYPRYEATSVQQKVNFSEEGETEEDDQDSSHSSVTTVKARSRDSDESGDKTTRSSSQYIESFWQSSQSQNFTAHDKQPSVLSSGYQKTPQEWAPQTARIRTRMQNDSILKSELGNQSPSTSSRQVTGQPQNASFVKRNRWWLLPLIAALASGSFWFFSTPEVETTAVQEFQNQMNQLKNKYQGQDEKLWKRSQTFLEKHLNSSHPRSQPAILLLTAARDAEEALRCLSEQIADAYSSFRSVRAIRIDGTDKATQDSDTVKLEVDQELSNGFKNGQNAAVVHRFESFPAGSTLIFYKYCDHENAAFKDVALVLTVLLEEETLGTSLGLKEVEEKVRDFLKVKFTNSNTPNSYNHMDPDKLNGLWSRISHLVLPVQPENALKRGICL
# Chain of Dickkopf-related protein 1 (Homo sapiens) (O94907 whole entry, looked up): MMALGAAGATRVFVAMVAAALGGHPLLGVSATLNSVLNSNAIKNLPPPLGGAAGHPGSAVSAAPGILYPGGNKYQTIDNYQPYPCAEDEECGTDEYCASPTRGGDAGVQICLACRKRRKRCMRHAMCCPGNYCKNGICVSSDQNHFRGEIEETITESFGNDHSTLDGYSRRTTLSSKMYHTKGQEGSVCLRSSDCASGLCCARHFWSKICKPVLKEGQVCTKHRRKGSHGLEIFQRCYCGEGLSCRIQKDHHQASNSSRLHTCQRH
Structure (SMILES),composite z-score [1],composite z-score [2],composite z-score [3],z-score [4],composite z-score [5],composite z-score [6],composite z-score [7],composite z-score [8],composite z-score [9],composite z-score [10],composite z-score [11],z-score [12],composite z-score [13],composite z-score [14],composite z-score [15],composite z-score [16],composite z-score [17],composite z-score [18],composite z-score [19],composite z-score [20]
C=C[C@H](OC)[C@@H](OC(=O)Nc1ccc(SC)cc1)c1ccc(OCCO)cc1,1.08,0.242,0.796,-1.96 (inactive),0.141,0.0735,-0.196,-0.275,0.155,-0.176,1.03,2.8,0.105,0.0629,0.362,0.0433,-0.0035,0.375,1.35,1.62
Cc1ccc(S[C@]2(C(=O)NCCN3CCOCC3)CC(=O)N(C3CCCCC3)[C@@H]2c2ccc(CO)cc2)cc1,1.35,-0.0443,0.781,0.114 (inactive),-0.103,0.606,-0.551,0.181,-0.55,0.602,1.29,-1.82,-0.55,1.06,-0.39,-0.0685,-0.186,0.0373,0.347,0.711
C#C[C@H](O[Si](C#CCCCCCC)(C(C)C)C(C)C)c1ccccc1,-0.369,-0.109,-0.132,-0.22 (inactive),-0.0831,0.173,-0.33,-0.215,-0.169,0.168,0.228,0.242,-0.234,-0.302,-0.351,-0.131,-0.341,0.167,-0.0173,0.0612
COCC1C2CC[C@H]3C(OCc4ccc(F)cc4C(F)(F)F)OC[C@]4(C)[C@H]3C2=C(CN4C(=O)OC(C)(C)C)[C@H](C)C1COC (stereo not given in full),1.45,1.04,1.23,-0.625 (inactive),0.189,0.366,0.0761,0.45,0.202,0.939,1.37,-0.386,-0.13,2.61,1.37,0.0017,0.177,2.19,1.56,0.9
C=C(COC)C(=O)CC[C@H](OC(=O)c1cccnc1)c1ccccc1OCCO,1.25,0.224,0.561,0.193 (inactive),1.12,0.844,0.471,1.27,0.559,1.22,0.862,-3.13,0.53,-0.0382,-0.689,-0.0479,-0.138,0.437,1.08,0.443
O=C1O[C@@H](c2ccccc2)[C@@H](c2ccccc2)N2[C@@H](c3ccc(O)cc3)[C@]3(C(=O)Nc4ccccc43)[C@@H](C(=O)NC[C@H](O)c3ccccc3)[C@H]12,0.851,-0.139,0.0547,0.576 (inactive),0.117,-1.28,0.249,0.244,0.259,-0.297,1.13,-0.427,0.091,0.843,0.713,-0.0659,-0.0232,-0.0899,0.137,0.262
COc1ccc([Si](C)(C)[C@H]2[C@H](CC(=O)N3Cc4ccccc4C[C@H]3CO)O[C@@]3(C(=O)N(Cc4cccc(I)c4)c4ccccc43)[C@@H]2C)cc1,0.391,-0.29,-0.162,-1.73 (inactive),1.15,0.346,1.4,1.36,1.57,1.76,0.276,-3.8,0.947,-0.551,1.49,-0.124,0.0815,-0.1,0.225,-0.0241
COc1ccc([Si](C)(C)[C@@H]2[C@@H](CCn3cc([C@H](O)c4ccccc4)nn3)O[C@]3(C(=O)N(C)c4ccccc43)[C@H]2C)cc1,0.839,-0.202,0.28,0.0848 (inactive),0.0782,0.11,0.0033,-0.291,0.0052,0.283,-0.0859,-2.32,0.0661,-0.069,-0.288,-0.197,-0.0769,-0.223,-0.173,0.0489
CCOC(=O)C[C@H]1[C@H](OC(=O)c2cc3ccccc3oc2=O)[C@@H](NC(=O)c2ccc3ccccc3c2)c2cc(OCCCO)ccc2N1C(=O)c1ccccc1,1.38,-0.151,-0.413,-1.28 (inactive),1.41,0.939,0.348,0.906,0.486,0.447,1.39,-0.593,0.129,-0.0786,-0.337,-0.12,0.214,-0.0863,0.739,0.43
C=CCC(OC(C)=O)[C@@H]1[C@@H](N(Cc2cc3ccccc3o2)C(=O)c2ccc(-c3ccccc3)cc2)c2cc(OCCCO)ccc2N1C(=O)Cc1ccc2ccccc2c1 (stereo not given in full),-0.366,-0.172,0.351,0.121 (inactive),-0.0752,-0.418,-0.227,-0.187,-0.251,1.2,0.006,-0.532,-0.36,-0.27,0.459,-0.0704,-0.0709,-0.267,0.0452,0.738
CC(=O)NCCCC[C@@H]1NC(=O)[C@@H]2C[C@H](C(=O)NCc3ccc(F)cc3)[C@H](c3ccc(O)cc3)N2C1=O,1.51,-0.239,-0.072,-0.661 (inactive),0.784,0.767,0.0059,0.177,0.592,0.0015,0.0999,-0.673,0.591,0.0633,-0.72,-0.103,0.785,-0.314,0.362,0.346
